RECQ1 inh = blocks DNA unwinding by human RECQ1; RECQ1 DNA unwinding, red fluorescence kinetic read; Potency, µM (top dose mostly 57.3 µM), for inactives: at the highest dose activity, negative = inhibition, hits mostly inhibitors; actives 0.54% (n = 240,000);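 further: plate controls were vehicle for no effect and no enzyme for full effect; nearly all actives have a fitted effect of over 30% in size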
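RECQ1T1 50 nM; forked duplex (20 bp + 30-nt ss tails) 200 nM, ATP 2 mM final; pH 8.0, 2 mM MgCl2, 2.5 ug/ml poly(dI-dC); 15 min compound preincubation; discontinuous kinetic read over 2 h at RT.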
BLM inh = Bloom syndrome helicase (human) inhibition | P54132 | recombinant BLM DNA unwinding, fluorescence dequenching | Potency, µM (doses to about 56.1 µM), for inactives: top-dose activity change, negative = inhibition, most hits filed as inhibitors | actives 0.2% (n = 350,000) | AID 2528;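 further: plate controls were vehicle for no effect and no enzyme for full effect; nearly all actives have a fitted effect of over 35% in size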
APE1 inh-1 = inhibitors of human APE1 endonuclease; AID 2517; recombinant APE1, TAMRA/BHQ-2 abasic DNA cleavage fluorescence; Potency, µM (series often up to 65.8 µM), without a hit: at the top dose activity change, negative = inhibition, usual class: inhibitors; P27695; actives 0.35% (n = 350,000);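 further: plate controls were vehicle for no effect and reference inhibitor for full effect; nearly all actives have a fitted effect of over 55% in size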
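Enzyme (0.75 nM final) and test compound are incubated 15 min at room temperature before adding 50 nM quenched THF abasic-site duplex. Cleavage dequenches TAMRA, followed at 525/598 nm over three reads one minute apart.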
WRN inhibitor = inhibitors of human WRN helicase; WRN helicase unwinding, fluorescent forked duplex, kinetic; Potency, µM (series often up to 114 µM), for the others: at the top dose activity change, negative = inhibition, actives largely listed as inhibitors; actives 0.46% (n = 360,000); further: nearly all actives have a fitted effect of over 55% in size
Target sequence (Q14191 whole entry, looked up): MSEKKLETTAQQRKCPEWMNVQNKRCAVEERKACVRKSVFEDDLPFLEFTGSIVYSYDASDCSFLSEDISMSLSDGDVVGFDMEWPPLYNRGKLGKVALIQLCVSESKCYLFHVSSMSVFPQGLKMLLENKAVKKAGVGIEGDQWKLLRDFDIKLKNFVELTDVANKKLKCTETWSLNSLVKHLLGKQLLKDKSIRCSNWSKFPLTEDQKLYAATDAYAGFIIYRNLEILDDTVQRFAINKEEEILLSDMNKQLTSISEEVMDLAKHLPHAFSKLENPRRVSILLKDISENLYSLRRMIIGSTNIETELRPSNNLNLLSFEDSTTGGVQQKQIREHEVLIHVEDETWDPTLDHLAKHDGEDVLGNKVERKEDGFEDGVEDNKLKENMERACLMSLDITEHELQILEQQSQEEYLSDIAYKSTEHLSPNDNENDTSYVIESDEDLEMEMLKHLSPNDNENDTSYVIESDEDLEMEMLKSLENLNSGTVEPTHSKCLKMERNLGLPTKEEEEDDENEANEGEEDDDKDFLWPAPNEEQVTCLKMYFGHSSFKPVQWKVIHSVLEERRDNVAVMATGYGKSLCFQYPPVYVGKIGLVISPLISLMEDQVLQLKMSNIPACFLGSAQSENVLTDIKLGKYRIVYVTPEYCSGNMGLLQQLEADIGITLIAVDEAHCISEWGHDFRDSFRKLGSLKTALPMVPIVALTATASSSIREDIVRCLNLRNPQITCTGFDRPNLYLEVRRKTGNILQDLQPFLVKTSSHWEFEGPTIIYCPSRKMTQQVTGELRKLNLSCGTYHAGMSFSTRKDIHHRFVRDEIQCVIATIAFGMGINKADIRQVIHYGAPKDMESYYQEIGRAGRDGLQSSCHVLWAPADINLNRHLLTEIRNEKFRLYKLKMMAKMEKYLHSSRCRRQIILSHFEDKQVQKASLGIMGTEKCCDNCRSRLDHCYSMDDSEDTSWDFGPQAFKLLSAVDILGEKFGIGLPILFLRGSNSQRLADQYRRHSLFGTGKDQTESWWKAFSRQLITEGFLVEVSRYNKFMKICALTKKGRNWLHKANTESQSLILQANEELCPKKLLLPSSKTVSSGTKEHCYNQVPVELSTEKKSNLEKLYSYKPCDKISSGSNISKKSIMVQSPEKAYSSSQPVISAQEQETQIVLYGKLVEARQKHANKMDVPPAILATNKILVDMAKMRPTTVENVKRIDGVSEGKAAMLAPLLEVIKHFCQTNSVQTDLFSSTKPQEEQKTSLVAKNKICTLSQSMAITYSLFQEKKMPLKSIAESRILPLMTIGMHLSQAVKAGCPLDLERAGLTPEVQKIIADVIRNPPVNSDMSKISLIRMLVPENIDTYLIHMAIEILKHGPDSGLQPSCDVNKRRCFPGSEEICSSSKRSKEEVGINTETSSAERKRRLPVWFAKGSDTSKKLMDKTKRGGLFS
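Kinetic red-fluorescence monitoring (525/598 nm) tracks WRN helicase activity after 100 nM fluorophore-quencher forked duplex and 2 mM ATP are added to 20 nM enzyme pretreated 15 min at room temperature with compound.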
TRb-SRC2 inh = TRbeta-SRC2 interaction inhibition; TRbeta-SRC2 peptide binding, fluorescence polarization; receptor liganded with 1 µM T3; actives 0.065% (n = 280,000); Potency, µM (titrated, usually from 106 µM), for the others: at the highest dose activity change, negative = inhibition, hits mostly inhibitors; AID 1469; P10828;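 further: plate controls were bound peptide for no effect and peptide without receptor for full effect; nearly all actives have a fitted effect of over 50% in size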
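Fluorescence polarization of 20 nM Texas Red SRC2 peptide (20-aa NR interaction domain) bound to 0.6 uM human TRb ligand-binding domain, with 1 uM T3, after 5 hr at ambient temperature; inhibition seen as decreased polarization.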
TR SRC2 fluor cs = Texas Red fluorescence interference in TRb-SRC2 counter-screen; TRb/SRC2 Texas Red total fluorescence interference; Potency, µM (titrated, usually from 106 µM), for the others: at the top dose fluorescence change, negative = quenching; actives 0.29% (n = 280,000); AID 1479; active means well fitted curve in either direction with a large enough effect; inconclusive means small, poorly fitted or top-dose-only effect
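Human TRβ ligand-binding domain (0.6 uM) and Texas Red SRC2 peptide (20 nM) in Tris buffer with 1 uM T3 and 5% DMSO were incubated with pinned compound for 5 hr at ambient temperature. Total fluorescence was computed as S + 2P (555/632 nm).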
APE1 dye cs = DNA dye displacement counter-screen activity. shares compounds with APE1 inh-1. actives 7% (n = 480). Potency, µM (highest dose often 28.5 µM), for the others: at the highest dose activity change, negative = inhibition, most hits filed as inhibitors. DNA fluorescent dye displacement counterscreen, fluorescence;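 further: loss of thiazole orange fluorescence as the dye is displaced from duplex DNA; 0% = ThO with dsDNA and no compound and -100% = ThO without dsDNA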
Endo IV inh = Endo IV (E. coli) inhibition counter-screen. actives 4% (n = 560). E. coli Endo IV, fluorogenic AP-site DNA cleavage. Potency, µM (titrated, usually from 27.1 µM), inactives show top-dose activity change, negative = inhibition, actives largely listed as inhibitors. shares compounds with APE1 inh-1;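 further: plate controls were uninhibited enzyme wells for no effect and no enzyme buffer wells for full effect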
APE1 inh-2 = APE1 (human) endonuclease inhibition, confirmation. shares compounds with APE1 inh-1. purified APE1, fluorogenic abasic-site DNA cleavage. Potency, µM (titrated, usually from 57.1 µM), for the others: at the top dose activity change, negative = inhibition, most hits filed as inhibitors. actives 44% (n = 750). AID 2572; further: nearly all actives have a fitted effect of over 30% in size
APE1 FP inh = displaces DNA from human APE1 in FP assay; shares compounds with APE1 inh-1; APE1 binding to TAMRA-labelled double-stranded DNA, fluorescence polarization displacement; Potency, µM (series often up to 28.5 µM), for inactives: at the top dose activity, negative = inhibition, usual class: inhibitors; actives 7% (n = 480)
The depositor's hits bear a star; ! = repeats disagree; [ ] = dose if it differs, or a comment. This is a sample that favours compounds with a hit; in the whole collection about 0.91% have one here. Unless noted, the call rests on the fitted dose curve; in most records, active means well fitted curve in the direction sought with a large enough effect; inconclusive means small, poorly fitted or top-dose-only effect, or another doubt; inactive means no such curve, though single readings can be large; an effect the other way counts as inactive or inconclusive. Unless noted, on the % scale 0 is the no-effect control and ±100 the full control effect; potency means the concentration at half of the fitted maximal effect.

How did COc1ccc2[nH]cc(CCNc3ccnc(-c4ccc5c(c4)OCO5)n3)c2c1 do in these assays?
RECQ1 inh: inactive; BLM inh: 0%; APE1 inh-1: -12%

Results for Nc1ccccc1S(=O)(=O)O ?
RECQ1 inh: 0%; APE1 inh-1: inconclusive; TRb-SRC2 inh: -4%; TR SRC2 fluor cs: 1%

What do the screens show for `CCOC(=O)c1cc(CC)sc1NC(=O)COC(=O)c1ccccn1`?
APE1 inh-1: 4%; WRN inhibitor: -12%

Results for COc1ccc(OC)c(-c2nnc3n2N=C(c2ccc(OC)c(O[C@H]4CCOC4)c2)CS3)c1 ?
APE1 inh-1: -5%

How did COc1ccc(-c2cn3cccnc3n2)cc1NC(=O)c1ccc(Br)o1 do in these assays?
RECQ1 inh: inconclusive; BLM inh: -1%; APE1 inh-1: -6%; WRN inhibitor: -17%; TRb-SRC2 inh: -7%; TR SRC2 fluor cs: -3%; APE1 inh-2: -25%

What do the screens show for `O=[N+]([O-])c1cc(/C=N\Nc2nc(-c3ccccc3)cs2)ccc1O`?
RECQ1 inh: inconclusive; BLM inh: -12%; APE1 inh-1: 8%; WRN inhibitor: inconclusive; TRb-SRC2 inh: -4%; TR SRC2 fluor cs: -14%

What do the screens show for `CCOC(=O)c1c(C)oc2nc(C)nc(Nc3ccc(C)c(Cl)c3)c12`?
BLM inh: -1%; TRb-SRC2 inh: 3%; TR SRC2 fluor cs: 2%

Results for COc1cccc(NS(=O)(=O)c2ccc3[nH]cc(C(=O)N(C)Cc4ccco4)c(=O)c3c2)c1 ?
RECQ1 inh: -16%; BLM inh: 0%; APE1 inh-1: inconclusive; WRN inhibitor: -15%; TRb-SRC2 inh: -3%; TR SRC2 fluor cs: -2%

How did CC1(C)Oc2cc(N)c([N+](=O)[O-])cc2O1 do in these assays?
RECQ1 inh: -5%; BLM inh: 3%; APE1 inh-1: 32µM*; WRN inhibitor: -7%; TRb-SRC2 inh: -7%; TR SRC2 fluor cs: -2%; APE1 dye cs: -8%; Endo IV inh: 0%; APE1 inh-2: -8%[24.4 µM]; APE1 FP inh: 2%

Results for Cc1sc2ncnc(SCC(=O)NC(=O)NCc3ccco3)c2c1C ?
RECQ1 inh: inconclusive; BLM inh: -27%; APE1 inh-1: 28µM*; WRN inhibitor: -27%; TRb-SRC2 inh: 8%; TR SRC2 fluor cs: -4%; APE1 dye cs: 15%; Endo IV inh: -1%; APE1 inh-2: inconclusive; APE1 FP inh: 20%

Results for O=Cc1ccc(O)c(O)c1 ?
RECQ1 inh: -5%; BLM inh: -6%; APE1 inh-1: 4%; WRN inhibitor: 0%; TRb-SRC2 inh: 0%; TR SRC2 fluor cs: -3%

Results for CC(=O)OC[C@]12CC[C@H]3[C@@](C)(CC[C@H]4C(C)(C)CCC[C@]34C)[C@@H]1C[C@H](C1=CC(=O)O[C@H]1OC(C)=O)O2 ?
APE1 inh-1: 9.5µM*

What do the screens show for `NC(=O)c1oc2ccccc2c1NC(=O)c1nc2ccccc2s1`?
RECQ1 inh: -2%; BLM inh: -13%; APE1 inh-1: -2%; WRN inhibitor: -11%; TRb-SRC2 inh: 6%; TR SRC2 fluor cs: -7%; APE1 inh-2: inconclusive

What do the screens show for `O=C(O)c1cccc(-n2cccc2/C=C2/NC(=O)N(Cc3ccccc3F)C2=O)c1`?
RECQ1 inh: inconclusive; BLM inh: -6%; APE1 inh-1: 13µM*; WRN inhibitor: -10%[11.6 µM]; TRb-SRC2 inh: -6%; TR SRC2 fluor cs: 12%; APE1 inh-2: inconclusive

How did Cc1ccc(S(=O)(=O)NC2=NCN(CCOC(=O)c3ccc([N+](=O)[O-])cc3)CN2)cc1 do in these assays?
RECQ1 inh: -3%; BLM inh: 3%; APE1 inh-1: 6%; WRN inhibitor: -1%; TRb-SRC2 inh: -9%; TR SRC2 fluor cs: -2%

How did O=C(OC1Cc2c(O)cc(O)cc2OC1c1cc(O)c(O)c(O)c1-c1c(C2Oc3cc(O)cc(O)c3CC2O)cc(O)c(O)c1O)c1cc(O)c(O)c(O)c1 (stereo unspecified) do in these assays?
RECQ1 inh: 2.5µM*; BLM inh: 6.3µM*; APE1 inh-1: 0.1µM*; TRb-SRC2 inh: -1%; TR SRC2 fluor cs: -24%; Endo IV inh: -20%[57.1 µM]; APE1 inh-2: 0.18µM*

How did O=C1/C(=C/c2cccc([N+](=O)[O-])c2)Oc2cc(O)ccc21 do in these assays?
BLM inh: -4%; APE1 inh-1: -17%; WRN inhibitor: 0%

Results for CCOC(=O)Nc1ccc(OCc2nnc3c4ccccc4c(C)nn23)cc1 ?
RECQ1 inh: -7%; BLM inh: -4%; APE1 inh-1: 2%; WRN inhibitor: -17%; TRb-SRC2 inh: 2%; TR SRC2 fluor cs: 0%

Results for O=C(O)CC[C@@H](C(=O)O)N1C(=O)c2ccccc2C1=O ?
RECQ1 inh: -5%; BLM inh: 0%; APE1 inh-1: inconclusive; WRN inhibitor: -6%; TRb-SRC2 inh: 13%; TR SRC2 fluor cs: 0%; APE1 dye cs: -4%; Endo IV inh: 6%; APE1 inh-2: inconclusive; APE1 FP inh: -2%

What do the screens show for `S=c1[nH]nc(-c2cc(-c3ccccc3)n[nH]2)n1/N=C/c1ccc(Cl)c(Cl)c1`?
RECQ1 inh: -3%; BLM inh: -13%; APE1 inh-1: 4%; WRN inhibitor: 35µM*; TRb-SRC2 inh: -2%; TR SRC2 fluor cs: 0%; APE1 inh-2: 40µM*

Assay outcomes (PubChem BioAssay)
